Measurements published in PubChem BioAssay AID651820 (National Center for Advancing Translational Sciences (NCATS), 2012).
The whole screen tested about 340,000 compounds, of which about 12,000 (3.5%) were called active. Where a call stands in place of a potency, no number is given. Inconclusive results (about 18%) are left out. The call rests on the fitted dose curve; in most records, active means well fitted inhibition curve with a large enough effect; inconclusive means small, poorly fitted or top-dose-only effect, or another doubt; inactive means no such curve, though single readings can be large or run the other way. Many of the other results were omitted from the sample, so actives are more common in it than they were. Non-standard residues stand in square brackets, D forms with d. Residues, ends and D or L forms follow the SMILES beside them. ξ: configuration not given here. Ac5c = NC1(C(=O)O)CCCC1; ξS = NC(CO)C(=O)O

Experiment: qHTS Assay for Inhibitors of Hepatitis C Virus (HCV)
Details: Huh7.5.1 HCVcc-Cre infection, luciferase reporter, 44 h; series mostly up to 41.8 µM
Procedure, shortened: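 Infectious HCVcc-Cre (~0.5 moi) was added to cells just after compound, with cells seeded 4 h earlier at 1,000 per well. Luciferase activity after 44 h culture reported infection; substrate was incubated 15 min at room temperature before reading.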
Potency means the concentration at half of the fitted maximal effect.

Row | SMILES | Potency
1 | COc1cc(C(=O)Nc2nccs2)cc(OC)c1OC | 14.1 µM (active)
2 | N=c1n(CCc2ccccc2)c2ccccc2n1Cc1ccccc1F | 12.6 µM (active)
3 | O=C1OC(/C=C/c2ccccc2)=NC/1=C/c1ccco1 | inactive
4 | CCCCCN1CC(O)=C(c2ccccc2)C1=N | inactive
5 | CCC1(C)Cc2c(sc3nc(SC)nc(N)c23)CO1 (stereo not given) | inactive
6 | OCC[C@H]1C[C@H](O)[C@@H](O)[C@]2(CCc3ccccc3O2)O1 | inactive
7 | COc1ccc(CNC(=O)C(C)n2nc(C)c3c(C)n(-c4ccccc4)nc3c2=O)c(OC)c1 (stereo not given) | inactive
8 | Cc1cc(C(=O)N/N=C/c2cc([N+](=O)[O-])cc(C)c2O)n[nH]1 | inactive
9 | CCOC(=O)c1[nH]c2c(c1-c1ccccc1)C(=O)CC(c1ccc(Cl)cc1)C2 (stereo not given) | inactive
10 | CC(=O)Nc1ccc(-c2cn3cccnc3n2)cc1 | inactive
11 | CCN(C(=O)CSc1nnnn1-c1ccc(OC)cc1)C1CCS(=O)(=O)C1 (stereo not given) | inactive
12 | CCn1c2c(c3ccc(OC)cc31)CCCC2=O | 1.26 µM (active)
13 | CCOC(=O)[C@H]1[C@H]2COc3ccc(C)cc3[C@@H]2N2C(=O)CN(Cc3ccc(F)cc3)C(=O)[C@@]12C | inactive
14 | CCOc1cc2[nH]c(=S)n(Cc3ccc(C(=O)NCCOC)cc3)c(=O)c2cc1OCC | inactive
15 | COc1ccc(C)cc1S(=O)(=O)NC1CCCCC1 | inactive
16 | Cc1ccc2nc(C)cc(N/N=C/c3ccc(F)cc3)c2c1 | inactive
17 | Cn1c(=O)[nH]c(=O)c2c1nc(N1CCN(C(c3ccccc3)c3ccccc3)CC1)n2CCO | 10 µM (active)
18 | CC(C)c1ccc2c(c1)c(SC(C)(C)C)c(CC(C)(C)C(=O)O)n2Cc1ccc(Cl)cc1 | 10 µM (active)
19 | COc1ccc(C(C(=O)NC2CCCCC2)N(C(=O)CCl)c2ccccc2Cl)cc1 (stereo not given) | 2.82 µM (active)
20 | O=C(NCC1CCCO1)c1cc2c([nH]c3ccccc32)c(-c2ccc(F)cc2)n1 (stereo not given) | 1.58 µM (active)
21 | Cc1cc(O)c(Sc2ccccc2)c(=O)o1 | inactive
22 | O=S(=O)([N-]c1nc2ccccc2nc1-[n+]1ccc(Cc2ccccc2)cc1)c1ccc(Br)s1 | 3.55 µM (active)
23 | O=C(O)Cc1sc(-c2ccccc2)nc1-c1cccs1 | inactive
24 | N#Cc1ccccc1S(=O)(=O)N1CCN(Cc2c(O)ccc3ccccc23)CC1 | inactive
25 | CCOC(=O)c1c(NC(=S)NC)sc2c1CCCC2 | inactive
26 | Cc1cc(N2CCCC2)n2nc(C)c(-c3ccccc3)c2n1 | inactive
27 | CC1CCN(Cc2nc(-c3ccc(Cl)cc3)no2)CC1 | inactive

Row | SMILES | Potency
28 | Oc1ccc(CN2CCN(c3ncccn3)CC2)cc1 | inactive
29 | COc1ccc(NC(=O)CC2SC(N3CCCCC3)=NC2=O)cc1OC (stereo not given) | inactive
30 | Cn1c(SCC(=O)N2CCCc3ccccc32)nc2ccccc2c1=O | 12.6 µM (active)
31 | COc1ccccc1C(=O)NCCC(=O)NN1C(=O)NC2(CCCCC2)C1=O | inactive
32 | COc1cc(OC)c(NC(=O)c2ccc(Br)o2)cc1Cl | 11.2 µM (active)
33 | CCOC(=O)c1ccccc1NC(=O)CSc1nc2c(sc(=S)n2CC)c(=O)[nH]1 | inactive
34 | COc1cc(C)ccc1OCC(=O)OCC(=O)c1ccc[nH]1 | inactive
35 | O=C1C=C(c2cccc(Cl)c2)C[C@@H](c2ccc(F)cc2)C1 | inactive
36 | O=C(CSCC(=O)Nc1cccc([N+](=O)[O-])c1)Nc1ccccc1 | inactive
37 | Cn1c2c(c(=O)n(C)c1=O)CN(Cc1ccco1)CN2 | inactive
38 | Cc1cc(C)c(C)c(S(=O)(=O)N2CCN(C(=O)c3ccc4c(=O)n5c(nc4c3)CCC5)CC2)c1C | inactive
39 | CCN(CC)P(=O)(Nc1ccc(SC(F)F)cc1)c1ccc(N(C)C)cc1NC(=O)c1ccco1 (stereo not given) | 22.4 µM (active)
40 | COc1ccc(OCC(O)CNCCNc2nccc(C(F)(F)F)n2)cc1 (stereo not given) | inactive
41 | CCOc1ccc(S(=O)(=O)N2CCC(C(=O)NCC(=O)Nc3cccc(Cl)c3C)CC2)cc1 | inactive
42 | COc1ccc2oc(N)nc2c1 | inactive
43 | CC(CCN1CCN=C1N(C)C)c1ccccc1 (stereo not given) | inactive
44 | CCN(CC)S(=O)(=O)c1ccc(N2CCOCC2)c(NC(=O)c2ccc(=O)n(C)n2)c1 | inactive
45 | O=c1ccc2c(-c3ccccc3S(=O)(=O)O)c3ccc(O)c(O)c3oc-2c1O | inactive
46 | CCOc1ccc(N2CC(C(=O)NCCN3C(=O)S/C(=C\c4cccnc4)C3=O)CC2=O)cc1 (stereo not given) | inactive
47 | COc1ccc(S(=O)(=O)Nc2cccc3c2O[C@H](CN(C)S(=O)(=O)c2ccc(OC)cc2)[C@@H](C)CN([C@H](C)CO)C3=O)cc1 | inactive
48 | NN=C(NN=Cc1ccccc1)c1ccccc1 | inactive
49 | CC1CCCCC12NC(=O)N(CC(=O)Nc1ccc(S(=O)(=O)Nc3ncccn3)cc1)C2=O (stereo not given) | inactive
50 | CCOC(=O)c1c(NC(=S)Nc2ccccc2C)sc2c1CCC2 | inactive
51 | O=C(CCNC(=O)c1ccc(Br)cc1)NCCCc1ccccc1 | inactive
52 | CCC(=O)NC(=S)Nc1ccc(NC(=O)c2ccco2)c(Cl)c1 | inactive
53 | Cc1cc(C)c(S(=O)(=O)NCC(c2ccc3c(c2)OCO3)N2CCOCC2)c(C)c1 (stereo not given) | inactive
54 | O=c1nc(NO)ccn1C1CCCO1 (stereo not given) | inactive

Row | SMILES | Potency
55 | CN(CC(=O)Nc1cccc(F)c1)CC(=O)Nc1cccc([N+](=O)[O-])c1 | inactive
56 | Cc1cc(-c2cccs2)nc(-n2cccc2)n1 | 5.01 µM (active)
57 | COc1ccccc1/C=N/Nc1nc(C)c(C(C)=O)s1 | inactive
58 | Cc1occc1-c1nnc(SCC(=O)NC2(C#N)CCCC2)n1C | inactive
59 | CSCCC(NC(=O)COc1ccccc1)C(=O)N(C)CC(=O)Nc1ccc(C)cc1 (stereo not given) | inactive
60 | O=C(CSc1nc(Nc2ccccc2)nc(N2CCOCC2)n1)Nc1cc(Cl)ccc1O | 10 µM (active)
61 | O=C(CSc1nc2ccccc2c(=O)n1-c1ccccc1F)N1CCOCC1 | inactive
62 | COc1ccc(S(=O)(=O)N2CCN(CC(=O)N3c4ccccc4CC3C)CC2)cc1OC (stereo not given) | inactive
63 | NC(=O)NC(=O)C(OC(=O)CCNS(=O)(=O)c1ccccc1)c1ccccc1 (stereo not given) | inactive
64 | N#CC(Cc1cc2ccccc2n1S(=O)(=O)c1ccccc1)OCc1ccccc1 (stereo not given) | inactive
65 | Cc1ccccc1NC(=O)Cc1nc(COC(=O)c2ccc(C(F)(F)F)cc2)cs1 | inactive
66 | Cc1cc(NC(=O)c2cnn3cccnc23)n(-c2ccccc2)n1 | 12.6 µM (active)
67 | CCOc1ccc(NC(=O)CN(C)C(=O)Cc2sc(C)nc2-c2ccc(F)cc2)cc1OCC | inactive
68 | O=C(CN1CCOCC1)Nc1cc(Cl)ccc1Cl | inactive
69 | O=C(Nc1ncccc1O)c1ccc(C(=O)c2ccccc2)cc1 | inactive
70 | O=C(Nc1nnc(-c2ccccc2)o1)c1cc(-c2cccs2)nc2ccccc12 | inactive
71 | CCOC(=O)c1ccccc1NC(=O)COC(=O)C(Cc1c[nH]c2ccccc12)NC(C)=O (stereo not given) | inactive
72 | Cc1ccc(C)c(C(=O)COC(=O)Cn2[nH]c(=O)c3ccccc3c2=O)c1 | inactive
73 | CCCCNC(=O)CSc1nccn1Cc1ccccc1 | inactive
74 | C[C@H](CO)N1C[C@H](C)[C@@H](CN(C)C(=O)NC2CCCCC2)Oc2ccc(NC(=O)c3ccncc3)cc2C1=O | inactive
75 | Cc1cccc(C(=O)OCC(=O)Nc2sc3c(c2C#N)CCC3)c1 | inactive
76 | COc1cccc(CNC(C)C(=O)Nc2ccc(S(=O)(=O)N3CCCC3)cc2)c1 (stereo not given) | inactive
77 | Cc1cc(C)n2nc(C(=O)OCC(=O)N(C)CC(=O)Nc3ccc(F)cc3)nc2n1 | inactive
78 | O=C(CSc1nnc(Nc2ccccc2F)s1)NC1CCCC1 | inactive
79 | Cn1c(=O)n(Cc2ccco2)c(=N)c2c3c(sc21)CCCC3 | 10 µM (active)
80 | CCN(C[C@H]1N[C@@](Cc2ccccc2)(C(=O)OC)[C@H]2C(=O)N(Cc3ccccc3)C(=O)[C@@H]12)C(=O)c1ccc(C)cc1 | inactive
81 | Cc1ccn(-c2cccc(-n3ccc(C)n3)n2)n1 | inactive

Row | SMILES | Potency
82 | Nc1cccnc1Sc1ccccc1 | inactive
83 | COCCN(C(=S)Nc1ccccc1OC)C1CCN(C(C)C)CC1 | inactive
84 | COC(=O)[C@H](C)NC(=O)Nc1ccc(OC(F)(F)F)cc1 | inactive
85 | CC1(c2ccc(Cl)cc2Cl)NC(=O)N(CC(=O)Nc2cccnc2Cl)C1=O (stereo not given) | inactive
86 | CC(=O)c1c(C)[nH]c(C(=O)COC(=O)c2cccs2)c1C | inactive
87 | COc1cccc(NC(=O)C(=O)c2cn(CC(=O)N3CCOCC3)c3ccccc23)c1 | 11.2 µM (active)
88 | CC(C)c1cc(C(N)=O)c(NC(=O)c2cccc(COc3ccc(Br)cc3)c2)s1 | 10 µM (active)
89 | C/C(=N\NC(=S)Nc1ccc(C)cc1)c1cc2ccccc2o1 | 10 µM (active)
90 | O=C(NCCc1ccc(F)cc1)c1n[nH]c2ccccc12 | inactive
91 | CCC(C)c1ccc(NC(=O)COC(=O)C2CCCC2)cc1 (stereo not given) | inactive
92 | C#CCOCCOCCOCCNc1nc(N2CCN(C(=O)Cn3cc(CCO)nn3)CC2)nc(N2CCN(C(=O)Cn3cc(CCCN=C(N)N)nn3)CC2)n1 | inactive
93 | Cc1cccc(NC(=S)N(CCN(C)C)C(C)c2ccco2)c1 (stereo not given) | inactive
94 | Cc1cc(C(C)(C)C)n2nc(C)c(-c3ccccc3)c2n1 | inactive
95 | CC1O[C@@H](OC2C(O)C(C)O[C@H](OC(=O)[C@]34CCC(C)(C)C[C@H]3C3=CCC5[C@@]6(C)CC(O)C(O[C@@H]7OC(CO)C(O)[C@@H](O)[C@@H]7O)[C@@](C)(C(=O)O)C6CC[C@@]5(C)[C@]3(CO)CC4)C2O[C@H]2OC(C)[C@@H](O[C@@H]3OCC(O[C@@H]4OC(CO)C(O)[C@H](O)C4O)[C@@H](O)[C@@H]3O)[C@H](O)C2O)C(O)C(O)C1O (stereo not given in full) | inactive
96 | COc1ccc(S(=O)(=O)N2CCN(CC(=O)N3CCOCC3)CC2)cc1OC | inactive
97 | CNC(=O)c1cccc2nc3ccccc3nc12 | 11.2 µM (active)
98 | O=[N+]([O-])c1ccc(N2CCSCC2)cc1O | inactive
99 | CCOC(=O)Cn1c(SC)nc2sc3c(c2c1=O)CC(C)(C)OC3 | inactive
100 | CCOC(=O)C(CO)NC(=O)C1(NC(C)=O)CCCC1 (stereo not given) (Ac-[Ac5c]-[ξS]-OEt) | inactive
101 | CCOC(=O)C(=Cc1ccccc1OC)C(=O)OCC | 25.1 µM (active)
102 | CCn1cc(/C=C2/SC(=S)NC2=O)c(C)n1 | inactive
103 | COc1ccccc1NC(=O)CSc1nnc(Cc2cccn2C)n1-c1ccc(F)cc1 | inactive
104 | Cc1cccc(N2CCN(C(=O)c3cccc(S(=O)(=O)N4CCc5ccccc5C4)c3)CC2C)c1 (stereo not given) | 7.08 µM (active)
105 | O=C(CN1C(=O)NC2(CCCCCC2)C1=O)NCc1ccc(F)cc1 | inactive
